LmPK inh – inhibitors of Leishmania mexicana pyruvate kinase. Q27686. purified LmPK, Kinase-Glo ATP luminescence, 1 h. Potency, µM (titrated, usually from 57.5 µM), without a hit: at the top dose activity change, negative = inhibition, most hits filed as inhibitors. 0.37% of 290,000 active. AID 1721; further: potency means the concentration at half of the fitted maximal effect; on the % scale 0 is the no-effect control and ±100 the full control effect
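Purified LmPK (0.1 nM) converted ADP (0.1 mM) to ATP with PEP (0.5 mM) in imidazole buffer pH 7.2 with KCl and MgCl2, 1 h at room temperature. ATP was read by Kinase-Glo luminescence; data normalized to uninhibited and no-enzyme controls.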
Cycloheximide cs – affects cycloheximide protein synthesis inhibition readout, counter-screen | cell reporter, cycloheximide protein synthesis inhibition counterscreen | max response, % | 12% of 300,000 active; in the data active means max response mostly above about 13%, no sharp cut-off; inactive means mostly below about 14%; further: read at 38.3 µM for the half of the compounds with a filed dose; 0% is about no effect
FBPA Giardia inh – inhibitors of Giardia lamblia fructose-1,6-bisphosphate aldolase; A8B2U2; purified Giardia FBPA; Potency, µM (top dose mostly 59.6 µM), for inactives: at the highest dose activity, negative = inhibition, hits mostly inhibitors; 0.71% of 290,000 active; further: potency means the concentration at half of the fitted maximal effect; on the % scale 0 is the no-effect control and ±100 the full control effect; nearly all actives have a fitted effect of over 55% in size
Target sequence (A8B2U2 whole entry, looked up): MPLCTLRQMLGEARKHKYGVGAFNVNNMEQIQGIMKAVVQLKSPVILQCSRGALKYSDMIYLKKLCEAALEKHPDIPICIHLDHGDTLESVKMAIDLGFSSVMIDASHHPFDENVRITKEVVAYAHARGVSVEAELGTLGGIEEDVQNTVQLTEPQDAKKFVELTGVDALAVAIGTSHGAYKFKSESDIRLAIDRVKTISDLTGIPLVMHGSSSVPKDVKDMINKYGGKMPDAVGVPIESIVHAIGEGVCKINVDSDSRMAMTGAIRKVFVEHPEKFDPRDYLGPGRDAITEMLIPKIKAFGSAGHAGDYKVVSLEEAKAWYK
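Giardia FBPA (40 nM reagent) was preincubated 10 min at RT with compound (up to 57.5 uM final), then substrate plus GAPDH/TPI/NAD/arsenate coupling system with diaphorase/resazurin was added; resorufin fluorescence (525/598 nm) was read after 20 min.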
NS1 inh – influenza NS1 inhibition | Potency, µM (top dose mostly 46.1 µM), without a hit: at the highest dose activity, positive = more growth | 0.4% of 270,000 active; calls by dose curve; further: potency means the concentration at half of the fitted maximal effect; actives are rising curves; nearly all actives have a fitted effect of over 50% in size
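OD600 was taken as the measure of yeast growth restored by compound in an NS1-expressing S. cerevisiae strain. Cells had been washed out of glucose medium and diluted 1:100 into galactose -URA medium, pH 6.0.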
Shiga toxin inh – inhibitors of Shiga toxin in Vero cells. AID 2315. Vero cells, Shiga toxin protein synthesis inhibition reporter. 9.2% of 290,000 active. inhibition, % at 38.7 µM; in the data active means inhibition mostly above about 28%, no sharp cut-off; inactive means mostly below about 43%; further: 0% is about no effect
The depositor's hits bear a star; i = inactive; ? = inconclusive; . = no result shown; [ ] = another dose, or the depositor's remark. Most compounds without a hit are left out; they make up all but 14% or so of the library. Unless noted, the call rests on the fitted dose curve; in most records, active means well fitted curve in the direction sought with a large enough effect; inconclusive means small, poorly fitted or top-dose-only effect, or another doubt; inactive means no such curve, though single readings can be large; an effect the other way counts as inactive or inconclusive.

SMILES	LmPK inh	Cycloheximide cs	FBPA Giardia inh	NS1 inh	Shiga toxin inh
COc1cccc(NC(=O)CNC(=O)c2ccc(C)o2)c1	-11%	-2	10%	19%	-8
COc1cccc(CN(C)C(=O)c2cc(COc3ccc(-n4cncn4)cc3)on2)c1	-4%	-3	21%	-22%	-4
CC(C)CN1CCCC2(CCN(C(=O)c3cc(C(F)(F)F)cc(C(F)(F)F)c3)CC2)C1	.	.	3%	.	.
Cc1ccc(O)c(C2=NNC(c3ccc(Cl)cc3)C2)c1 (centres undefined)	5%	59*	-3%	-55%	70*
COc1cccc(OCc2cc(C(=O)NC3CCOCC3)no2)c1	1%	46*	7%	6%	82*
COc1cc(C(=O)NCCCOC(C)C)ccc1OC1CCN(C(C)=O)CC1	-12%	2	5%	6%	-4
O=C1N=C(N2C=CC(=C3C=CNC=C3)C=C2)/C(=C/N=NC(=O)c2ccccc2O)S1	5%	26*	.	18%	54*
C/C(=N\NC(N)=O)c1ccccc1	-5%	-4	3%	-2%	18
NC(Cc1nc2ccccc2[nH]1)c1ccc(Cl)cc1 (centres undefined)	-5%	45*	-26%	-4%	81*
Cc1cc(C)n2cc(CSc3ccc(Cl)cc3)nc2n1	0%	27*	-3%	3%	49*
Cc1c(C(=O)NCc2ccc3c(c2)OCO3)oc2ccc(Br)cc12	4%	0	9%	-11%	-20
CCCCCCOC(=O)c1ccc(N)cc1	4%	42*	-4%	-43%	69*
CCNc1c(NS(=O)(=O)c2ccc(Cl)s2)c(=O)oc2ccccc12	4%	-7	2%	11%	-14
CCOc1cc(CNc2ccc(N(C)C)cc2)cc(Br)c1OCC(=O)NC(C)(C)C	1%	36*	5µM*	-19%	38*
Cc1cc(C)c(C(=O)/C=C/c2ccco2)c(=O)[nH]1	13%	1	?	-1%	-2
Cc1cccc(NC(=S)NNC(=O)c2cccc([N+](=O)[O-])c2)c1	1%	19*	17%	-4%	50*
CCOC(=O)N1CCN(C(=O)CNC(=O)c2ccc(Br)o2)CC1	-3%	-4	8%	5%	-3
O=C(Nc1nc(-c2ccc(Cl)s2)cs1)c1ccccc1	-2%	42*	-9%	-7%	45
CN(C)CCNC(=O)c1cc2cc(Br)ccc2oc1=O	12%	7	-1%	20%	1
CCN(CC)C(=O)c1cc(-c2ccc3c(c2)OCO3)on1	-4%	62*	1%	1%	77*
C/C(=N\NC(=O)C1CC1)c1ccc(C)c(C)c1	-3%	28	.	26%	1
Cc1ccc2c(CC(=O)N3CCc4ccccc43)coc2c1	-2%	23*	-5%	-2%	100*
COC(=O)N1C2CC(=O)O[C@@H]3c4cc5c(cc4[C@]1(C)[C@@]3(Br)c1ccccc12)OCO5	-11%[11.5 µM]	.	4%[12.9 µM]	.	.
O=C1CN2CCN(CC2)CC(=O)Nc2ccc(cc2)S(=O)(=O)c2ccc(cc2)NC(=O)CN2CCN(CC2)CC(=O)Nc2ccc(cc2)S(=O)(=O)c2ccc(cc2)N1	.	.	.	25%	.
Cc1cccc(NC(=S)N/N=C2/CCCCc3ccccc32)c1	3%	-5	2%	?	-5
SMILES	LmPK inh	Cycloheximide cs	FBPA Giardia inh	NS1 inh	Shiga toxin inh
CCCc1nc(SCC(=O)N2CCOCC2)c2c(C)c(C)sc2n1	7%	1	2%	-21%	-19
O=C(CSc1ccc(Cl)cc1)Nc1ccc(N2CCN(c3ccccc3)CC2)c(F)c1	0%	-2	2%	-16%	-10
CC(=O)Nc1ccc(SCc2c(C)noc2C)cc1	-2%	-3	-5%	-2%	-5
COc1ccc(-n2cc(CNCc3cccnc3)c(-c3cccc(F)c3)n2)cc1	2%	16	1%	1%	51
CCc1nnc(NS(=O)(=O)c2ccc(NS(=O)(=O)c3ccc(NC(C)=O)cc3)cc2)s1	5%	-2	16%	11%	-12
COc1cccc(/C=N/Nc2nnc3c(n2)[nH]c2ccccc23)c1OC	1%	36*	3%	-1%	50*
CCCSc1ccc(C(=O)Nc2ccc(Cl)cc2)cn1	-3%	28*	1%	1%	43
CCC(NC(=O)CCc1nnc(-c2cc(C)on2)o1)C12CC3CC(CC(C3)C1)C2 (centres undefined)	6%	18*	11%	-16%	30
c1cncc(-c2noc(-c3cccc4ccccc34)n2)c1	4%	45*	-2%	-6%	89*
Nc1nc(N)c(CCCCc2ccccc2)c(N)n1	.	.	.	-8%	.
COc1ncc2nc(-c3cccs3)c(=O)n(Cc3ccc(F)cc3)c2n1	.	.	1%	.	.
CC(C)c1ccc2c(c1)C(c1cccs1)=NNC(c1ccncc1)=N2	8%	22*	0%	2%	76*
FC(F)(F)c1cccc(-c2nc3nc(Cl)c(Cl)nc3[nH]2)c1	?	50*	?	-41%	102*
COc1cccc(/C=N/Nc2cc(Cl)nc(C)n2)c1O	1%	32*	-7%	3%	54*
CCOc1ccc(Nc2nc(Nc3ccc(O)cc3)nc(C)c2[N+](=O)[O-])cc1	5%	-1	1%	-7%	26
O=C(CNC(=O)c1ccco1)NCC(=O)OCc1cccc(C(=O)Oc2ccccc2)c1	-4%	13*	8%	-2%	42*
Nc1ncnc2c1ncn2CCc1ccccc1	2%	29*	2%	-3%	44*
COc1ccc(OCc2cc(C(=O)NC3CCOCC3)no2)c2ccccc12	13%	22*	.	-10%	18
COc1cccc(NC(=O)CCC2CCN(C(=O)c3cccc(NC(C)=O)c3)CC2)c1	-1%	-2	2%	-11%	-7
COc1cc(CN2CCCC(C)C2)ccc1OCc1ccccc1 (centres undefined)	-3%	17*	-22%	-28%	36*
O=C(OCCCOc1ccc(F)cc1)c1ccc(O)cc1O	-10%	21*	.	-66%	21
CCCNC(=O)OC[C@@H]1O[C@H](CCO/N=C(\C)CCN2CCCCc3nc(C)c(C)cc32)C=C[C@@H]1Oc1ccc(OC)cc1	.	.	-1%[12.9 µM]	.	.
Cc1ccc(/C=N/NC(=O)c2ccc3ccccc3c2)s1	9%	28*	-12%	-26%	47*
NC(=O)c1ccc(NCC2COc3ccccc3O2)c([N+](=O)[O-])c1 (centres undefined)	-2%	33*	3%	-2%	29
Cc1cccc(-c2noc(CN(C(=O)c3ccc4c(c3)OCO4)C(C)C)n2)c1	-7%	-2	-4%	-30%	-19
CCOc1cc(C=O)ccc1OCC(=O)N1CCCC1	-11%	-3	-2%	6%	6
Cc1ccc2nc(N(CCN(C)C)C(=O)c3ccc4c(c3)OCCO4)sc2c1	-2%	35*	.	-10%	64
O=C(Nc1ccc2ncccc2c1)c1ccccc1	-4%	-1	0%	-3%	-3
CCn1nc(C(=O)Nc2ccc3nc(C)sc3c2)c2ccccc2c1=O	3%	19*	2%	.	30

Bioassay records (PubChem BioAssay)
